From PubChem BioAssay AID1159580 (chemical genetic matrix, 2015)
Where “and” joins values, the source holds several entries; their conditions need not be identical. Equal entries are not always repeated. About 2,000 (36%) of roughly 5,500 compounds were called active. About 18% were inconclusive and are not listed. No stated cut-off is given here; in the data, active means normalized growth mostly below about 0.91 (no sharp cut-off); inconclusive means no clear call, values can overlap the other calls; inactive means mostly above about 0.92. The list shows a part of the results.

Test: chemical genetic growth profiling, strain panel (AID 1159580);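 further: tested at 20 µM; growth read once vehicle control cultures reached saturation at 30 °C; 1 = growth at the plate median or of vehicle wells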
Conditions: S. cerevisiae deletion strains, growth OD

Measured: normalized growth

CC1(C)CC2C1CCC1(C)OC1CCC2(C)O (centres undefined)
inactive: locus YAL013W, strain DEP1, stronger effect = lower value 1.02 | locus YAL021C, strain ccr4, stronger effect = lower value 1.01 | locus YAL026C, strain drs2, stronger effect = lower value 1.05 | locus YAL030W, strain snc1, stronger effect = lower value 1.03 | locus YBL061C, strain skt5, stronger effect = lower value 1.04 | locus YBR009C, strain hhf1, stronger effect = lower value 1.06 | locus YBR021W, strain FUR4, stronger effect = lower value 1.01 | locus YBR023C, strain chs3, stronger effect = lower value 1.05 | locus YBR171W, strain sec66, stronger effect = lower value 1.06 | locus YBR229C, strain ROT2, stronger effect = lower value 1 | locus YBR231C, strain swc5, stronger effect = lower value 1.04 | locus YBR279W, strain paf1, stronger effect = lower value 1.03 | locus YCL011C, strain gbp2, stronger effect = lower value 1.04 | locus YCL016C, strain dcc1, stronger effect = lower value 1.03 | locus YCL029C, strain bik1, stronger effect = lower value 1.03 | locus YCL061C, strain MRC1, stronger effect = lower value 1.04 | locus YCL069W, strain vba3, stronger effect = lower value 1.04 | locus YCR088W, strain abp1, stronger effect = lower value 1.04 | locus YDL005C, strain med2, stronger effect = lower value 1.03 | locus YDL035C, strain GPR1, stronger effect = lower value 1.03 | locus YDL040C, strain nat1, stronger effect = lower value 1.03 | locus YDL074C, strain BRE1, stronger effect = lower value 1.07 | locus YDL101C, strain DUN1, stronger effect = lower value 1.03 | locus YDL185W, strain tfp1, stronger effect = lower value 1.01 | locus YDL192W, strain arf1, stronger effect = lower value 1.03 | locus YDR001C, strain nth1, stronger effect = lower value 1.03 | locus YDR069C, strain doa4, stronger effect = lower value 1.06 | locus YDR101C, strain arx1, stronger effect = lower value 0.987 | locus YDR137W, strain rgp1, stronger effect = lower value 1.07 | locus YDR159W, strain sac3, stronger effect = lower value 1.11 | locus YDR162C, strain NBP2, stronger effect = lower value 1.06 | locus YDR195W, strain ref2 1.01 | locus YDR297W, strain sur2, stronger effect = lower value 1.05 | locus YDR318W, strain mcm21, stronger effect = lower value 1.04 | locus YDR334W, strain swr1, stronger effect = lower value 1.04 | locus YDR335W, strain msn5, stronger effect = lower value 1.04 | locus YDR388W, stronger effect = lower value 1.02 | locus YDR392W, strain spt3, stronger effect = lower value 1.01 | locus YDR502C, strain sam2, stronger effect = lower value 1.06 | locus YEL003W, strain gim4, stronger effect = lower value 1.04 | locus YEL037C, strain rad23, stronger effect = lower value 1.03 | locus YEL061C, strain CIN8 (second series), stronger effect = lower value 1.03 | locus YEL061C, strain CIN8, stronger effect = lower value 1.02 | locus YER015W, strain faa2, stronger effect = lower value 1.04 | locus YER016W, strain bim1, stronger effect = lower value 1.04 | locus YER110C, stronger effect = lower value 1.01 | locus YER111C, strain swi4, stronger effect = lower value 1.03 | locus YER155C, strain BEM2 (second series), stronger effect = lower value 1.07 | locus YER155C, strain BEM2, stronger effect = lower value 1.03 | locus YER167W, strain BCK2, stronger effect = lower value 1.01 | locus YFR010W, strain ubp6, stronger effect = lower value 1.05 | locus YGL078C, strain dbp3, stronger effect = lower value 1.02 | locus YGL086W, strain mad1, stronger effect = lower value 1.02 | locus YGL167C, strain pmr1, stronger effect = lower value 1.03 | locus YGL173C, strain kem1, stronger effect = lower value 1.06 | locus YGL227W, strain vid30, stronger effect = lower value 1.03 | locus YGL240W, strain doc1, stronger effect = lower value 1.04 | locus YGL248W, strain PDE1, stronger effect = lower value 1.05 | locus YGL253W, strain hxk2, stronger effect = lower value 1.07 | locus YGR135W, strain pre9, stronger effect = lower value 1.04 | locus YGR252W, strain gcn5, stronger effect = lower value 1.17 | locus YHR013C, strain ard1, stronger effect = lower value 1.05 | locus YHR027C, strain rpn1, stronger effect = lower value 1.06 | locus YHR030C, strain SLT2, stronger effect = lower value 1.02 | locus YHR079C, strain IRE1 (second series), stronger effect = lower value 1.01 | locus YHR079C, strain IRE1, stronger effect = lower value 1.04 | locus YHR094C, strain hxt1, stronger effect = lower value 1.01 | locus YHR129C, strain ARP1, stronger effect = lower value 1.02 | locus YHR142W, strain chs7, stronger effect = lower value 1.06 | locus YHR200W, strain rpn10, stronger effect = lower value 1.04 | locus YIL066C, strain RNR3, stronger effect = lower value 1.02 | locus YIL073C, strain SPO22, stronger effect = lower value 1.12 | locus YIL125W, strain kgd1, stronger effect = lower value 1.01 | locus YIR030C, strain dcg1, stronger effect = lower value 1.01 | locus YJL092W, strain hpr5, stronger effect = lower value 1.04 | locus YJL095W, strain BCK1 (second series), stronger effect = lower value 1.03 | locus YJL095W, strain BCK1, stronger effect = lower value 1.08 and 1.04 | locus YJL115W, strain asf1, stronger effect = lower value 1.04 | locus YJL129C, strain trk1, stronger effect = lower value 1.08 | locus YJL134W, strain LCB3, stronger effect = lower value 1.02 | locus YJL154C, strain vps35, stronger effect = lower value 1.03 | locus YJL164C, strain tpk1, stronger effect = lower value 1.04 | locus YJL166W, strain qcr8, stronger effect = lower value 1.05 | locus YJL168C, strain set2, stronger effect = lower value 1.02 | locus YJL187C, strain SWE1 (second series), stronger effect = lower value 1.06 | locus YJL187C, strain SWE1, stronger effect = lower value 1.05 | locus YJR043C, strain POL32, stronger effect = lower value 1.04 | locus YJR066W, strain TOR1, stronger effect = lower value 0.961 | locus YKL009W, strain mrt4, stronger effect = lower value 1.01 | locus YKL068W, stronger effect = lower value 1 | locus YKL085W, strain MDH1 (second series), stronger effect = lower value 1 | locus YKL085W, strain MDH1, stronger effect = lower value 1 | locus YKL160W, strain elf1, stronger effect = lower value 1.02 | locus YKR001C, strain vps1, stronger effect = lower value 1.1 | locus YKR026C, strain gcn3, stronger effect = lower value 1.04 | locus YKR091W, strain srl3, stronger effect = lower value 1.02 | locus YLL001W, strain dnm1, stronger effect = lower value 1.01 | locus YLL026W, stronger effect = lower value 1.04 | locus YLL041C, strain sdh2, stronger effect = lower value 1.03 | locus YLR027C, strain aat2, stronger effect = lower value 1.05 | locus YLR039C, strain RIC1, stronger effect = lower value 1.2 | locus YLR058C, strain SHM2, stronger effect = lower value 1.05 | locus YLR102C, strain apc9, stronger effect = lower value 1.01 | locus YLR113W, strain HOG1, stronger effect = lower value 1.03 | locus YLR221C, strain rsa3, stronger effect = lower value 1.07 | locus YLR258W, strain gsy2, stronger effect = lower value 1.05 | locus YLR262C, strain YPT6 (second series), stronger effect = lower value 1.06 | locus YLR268W, strain sec22, stronger effect = lower value 1.04 | locus YLR320W, strain mms22, stronger effect = lower value 1.07 | locus YLR342W, strain FKS1 (second series), stronger effect = lower value 1.09 | locus YLR342W, strain FKS1, stronger effect = lower value 1.05 | locus YLR357W, strain rsc2, stronger effect = lower value 1.07 | locus YLR370C, strain arc18, stronger effect = lower value 1.04 | locus YLR371W, strain rom2, stronger effect = lower value 0.999 | locus YLR384C, strain iki3, stronger effect = lower value 1.05 | locus YLR418C, strain cdc73, stronger effect = lower value 1.11 | locus YML016C, strain PPZ1, stronger effect = lower value 1.01 | locus YML032C, strain rad52, stronger effect = lower value 1.04 | locus YML120C, strain ndi1, stronger effect = lower value 1.03 | locus YML124C, strain tub3, stronger effect = lower value 0.999 | locus YMR058W, strain fet3, stronger effect = lower value 1.05 | locus YMR078C, strain ctf18, stronger effect = lower value 1.01 | locus YMR125W, strain sto1, stronger effect = lower value 1.05 | locus YMR129W, stronger effect = lower value 1.02 | locus YMR205C, strain PFK2, stronger effect = lower value 1.06 | locus YMR223W, strain ubp8, stronger effect = lower value 1.05 | locus YMR231W, strain pep5, stronger effect = lower value 1.04 | locus YMR263W, strain SAP30, stronger effect = lower value 1.02 | locus YMR307W, strain GAS1, stronger effect = lower value 1.1 | locus YNL067W, strain RPL9B, stronger effect = lower value 1.03 | locus YNL071W, strain lat1, stronger effect = lower value 1.04 | locus YNL128W, strain TEP1, stronger effect = lower value 1.04 | locus YNL153C, strain GIM3, stronger effect = lower value 1.05 | locus YNL183C, strain NPR1, stronger effect = lower value 0.975 | locus YNL209W, strain ssb2, stronger effect = lower value 1.03 | locus YNL233W, strain BNI4, stronger effect = lower value 1.07 | locus YNL248C, strain rpa49, stronger effect = lower value 1.05 | locus YNL250W, strain rad50, stronger effect = lower value 1.04 | locus YNL271C, strain bni1, stronger effect = lower value 1.03 | locus YNL298W, strain CLA4, stronger effect = lower value 1.01 | locus YNL307C, strain MCK1, stronger effect = lower value 1.01 | locus YNL322C, strain KRE1 (second series), stronger effect = lower value 1.04 | locus YNL322C, strain KRE1, stronger effect = lower value 1.02 | locus YNR049C, strain mso1, stronger effect = lower value 1.04 | locus YNR052C, strain pop2, stronger effect = lower value 1.03 | locus YOL006C, strain TOP1, stronger effect = lower value 1.19 | locus YOL012C, strain htz1 1 | locus YOL147C, strain pex11, stronger effect = lower value 1.02 | locus YOR001W, strain rrp6, stronger effect = lower value 1.08 | locus YOR061W, strain CKA2, stronger effect = lower value 1.02 | locus YOR069W, strain VPS5, stronger effect = lower value 1.02 | locus YOR070C, strain gyp1, stronger effect = lower value 1.05 | locus YOR080W, strain dia2, stronger effect = lower value 1.03 | locus YOR083W, strain WHI5, stronger effect = lower value 1.03 | locus YOR106W, strain vam3, stronger effect = lower value 1.04 | locus YOR136W, strain idh2, stronger effect = lower value 1 | locus YOR144C, strain elg1, stronger effect = lower value 1.01 | locus YOR184W, strain ser1, stronger effect = lower value 1.05 | locus YOR231W, strain MKK1, stronger effect = lower value 1.05 | locus YOR265W, strain rbl2, stronger effect = lower value 1.04 | locus YOR270C, strain vph1, stronger effect = lower value 1.14 | locus YOR290C, strain snf2, stronger effect = lower value 1.04 | locus YOR316C, strain cot1, stronger effect = lower value 1 | locus YPL051W, strain arl3, stronger effect = lower value 1.05 | locus YPL055C, strain LGE1, stronger effect = lower value 1.06 | locus YPL078C, strain atp4, stronger effect = lower value 1.02 | locus YPL106C, strain sse1, stronger effect = lower value 1.02 | locus YPL240C, strain hsp82, stronger effect = lower value 1.03 | locus YPL256C, strain CLN2, stronger effect = lower value 1.04 | locus YPR119W, strain clb2, stronger effect = lower value 1.02 | locus YPR141C, strain kar3, stronger effect = lower value 0.991 | locus YPR163C, strain tif3, stronger effect = lower value 1.04 | locus YPR167C, strain met16, stronger effect = lower value 1 | strain wtn01, stronger effect = lower value 1.04
